Inconclusive results are not listed. Active and inactive are the calls of the source. The call rests on the fitted dose curve; in most records, active means well fitted inhibition curve with a large enough effect; inconclusive means small, poorly fitted or top-dose-only effect, or another doubt; inactive means no such curve, though single readings can be large or run the other way.
target: Neuropeptide S receptor (Homo sapiens) (UniProt Q6W5P4); assay: Confirmation Concentration-Response Assay for Antagonists of the Neuropeptide S Receptor: Robust Characterization of Calcium Signal Transduction; details: CHO-NPSR cells, NPS-induced calcium fluorescence (FDSS); series mostly up to 31.6 µM
Sequence (Q6W5P4 whole entry, looked up): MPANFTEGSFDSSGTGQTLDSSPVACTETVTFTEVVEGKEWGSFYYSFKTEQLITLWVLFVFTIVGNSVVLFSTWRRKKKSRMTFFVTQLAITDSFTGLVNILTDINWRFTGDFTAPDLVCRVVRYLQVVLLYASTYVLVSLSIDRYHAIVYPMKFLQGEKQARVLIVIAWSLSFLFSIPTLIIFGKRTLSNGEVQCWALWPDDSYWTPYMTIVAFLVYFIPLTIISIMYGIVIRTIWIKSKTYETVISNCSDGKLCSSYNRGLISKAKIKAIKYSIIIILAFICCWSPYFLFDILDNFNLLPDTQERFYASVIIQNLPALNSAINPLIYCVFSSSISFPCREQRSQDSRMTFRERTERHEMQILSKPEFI
Source text: NIH Chemical Genomics Center [NCGC] NIH Molecular Libraries Probe Production centers Network [MLPCN] MLPCN Grant: X01-DA026210-01 Assay Submitter (PI): Heilig, Markus Alexander NCGC Assay Overview: Neuropeptide S receptor (NPSR), previously known as GPR154, is a recently de-orphanized G protein coupled receptor. Its endogenous ligand is the 20 amino acids peptide Neuropeptide S (NPS). […] NPS and its receptor are found in various tissues. Specifically they are highly expressed in brain areas that have been implicated in modulation of arousal, stress and anxiety. Central administration of NPS in mice produces an unusual profile of activity by inducing wakefulness and arousal, while at the same time suppressing anxiety. Therefore, NPSR may represent a novel drug target for the treatment of sleep and anxiety disorders. To identify NPSR antagonists, we developed a cell-based assay with transfected NPS receptor. NPS can stimulate the production of cAMP as well as release intracellular calcium in Chinese hamster ovary cells stably expressing NPS receptor. This change in intracellular calcium can be detected using a calcium indicator dye on a calcium imaging plate reader system (FDSS). This particular assay uses a high density of sampling across concentration-response space to establish more confidence estimates of potency.
NCGC Assay Protocol Summary: A Chinese hamster ovary (CHO) cell line stably expressing the NPS receptor (CHO-NPSR) was obtained from Dr. Heilig lab at NIAAA and maintained in F-12 Kaighn's media (Invitrogen, Carlsbad, CA, 21127) supplemented with 10 % FBS, 100 units/ml penicillin, 100 ug/ml streptomycin and 250 ug/ml geneticin at 37C, 5% CO2 in a humidified atmosphere. Before the assay, aliquots of cells were frozen and stored at -135C. The assay was performed on a FDSS-7000 kinetic plate reader in 1536-well format. For both agonist (1-220s) and antagonist (221-400s) phases, the maximums of kinetic fluorescence responses were converted separately into text files using the instrument's software data export utility. Data for agonist response were normalized to the controls for basal activity (DMSO only) and 100% activation (NPS). […] AC50 values were determined from concentration-response data modeled with the standard Hill equation. NPS 1536-well FDSS assay protocol: (1) Frozen CHO-NPSR cells were thaw, washed once with fresh media and resuspended in F-12 Kaighn's media supplemented with 10 % FBS, 100 units/ml penicillin and 100 ug/ml streptomycin. Cells were plated at 3 ul/well (1200 cells) to black, clear-bottom, tissue-culture treated 1536-well plates, and then cultured at 37C, 5 % CO2 for 16 to 30 hours. (2) Add 3 ul of calcium dye (from High Performance PBX Calcium Assay Kit, BD Biosciences). The calcium dye was prepared according to the manufactory's instruction. (3) Incubation at 37C, 5 % CO2 for 60 to 120 min. (4) Load plates to FDSS-7000. The following steps were performed on FDSS-7000. (5) Record fluorescent background (Ex 480 nm, Em 520-560 nm) for 10 s. (6) Add 23 nl/well of compound in DMSO solution. The final titration for each compound was between 0.6 nM and 46 uM. Record agonist response for 210 s. (7) Add 2 ul of stimulation reagent (1X HBSS buffer, 0.1% BSA, 60 nM NPS). Record antagonist response for 140 s. Keywords: MLSMR, MLPCN, NIH Roadmap, qHTS, NCGC, NPS, Neuropeptide S Antagonists

Potency, active:
COc1cccc(C2c3c(ncn(-c4cccc(F)c4)c3=N)Oc3ccc4ccccc4c32)c1 (stereo not given) 0.0695 µM, COc1ccc(C2c3c(ncn(CCCc4ccccc4)c3=N)Oc3ccc4ccccc4c32)cc1OC (stereo not given) 3.91 µM, COc1cccc(C2c3c(ncn(CCCN4CCOCC4)c3=N)Oc3ccc4ccccc4c32)c1 (stereo not given) 1.39 µM, N=c1c2c(ccn1CCCc1ccccc1)Oc1ccc3ccccc3c1C2c1ccccc1 (stereo not given) 3.48 µM, N=c1c2c(ccn1CCc1ccccc1)Oc1ccc3ccccc3c1C2c1ccccc1 (stereo not given) 0.492 µM, COc1ccc(C2c3c(ncn(CCN4CCOCC4)c3=N)Oc3ccc4ccccc4c32)cc1OC (stereo not given) 0.438 µM, COc1cccc(C2c3c(ncn(-c4ccccc4Cl)c3=N)Oc3ccc4ccccc4c32)c1 (stereo not given) 4.38 µM, COc1cccc(C2c3c(ncn(-c4ccc(NC(C)=O)cc4)c3=N)Oc3ccc4ccccc4c32)c1 (stereo not given) 4.38 µM, COc1cccc(C2c3c(ncn(-c4ccccn4)c3=N)Oc3ccc4ccccc4c32)c1 (stereo not given) 4.92 µM, COc1cccc(C2c3c(ncn(Cc4cccs4)c3=N)Oc3ccc4ccccc4c32)c1 (stereo not given) 3.1 µM, Fc1ccc(-c2c(P(=S)(c3ccccc3)c3ccccc3)n3ccccc3[n+]2C/C=C/c2ccccc2)cc1 0.0201 µM, COc1cccc(C2c3c(ncn(-c4cccc(C)c4)c3=N)Oc3ccc4ccccc4c32)c1 (stereo not given) 3.91 µM, COc1ccc(-n2cnc3c(c2=N)C(c2cccc(OC)c2)c2c(ccc4ccccc24)O3)cc1 (stereo not given) 1.74 µM, COc1cccc(C2c3c(ncn(-c4ccccc4Br)c3=N)Oc3ccc4ccccc4c32)c1 (stereo not given) 2.76 µM, COc1cccc(C2c3c(ncn(CCN4CCOCC4)c3=N)Oc3ccc4ccccc4c32)c1 (stereo not given) 1.74 µM, O=C(Nc1ncnc2c1C(c1ccccc1)c1c(ccc3ccccc13)O2)c1ccccc1 (stereo not given) 4.92 µM, COc1ccc(C2c3c(ncn(Cc4ccccc4)c3=N)Oc3ccc4ccccc4c32)cc1OC (stereo not given) 0.619 µM, O=C(CCc1ccccc1)Nc1ncnc2c1C(c1ccccc1)c1c(ccc3ccccc13)O2 (stereo not given) 1.96 µM, S=P(c1ccccc1)(c1ccccc1)c1c[n+](C/C=C/c2ccccc2)c2ccccn12 0.0318 µM, O=C(Cc1ccccc1)Nc1ncnc2c1C(c1ccccc1)c1c(ccc3ccccc13)O2 (stereo not given) 1.1 µM, CCOC(=O)CCC(=O)Nc1ncnc2c1C(c1ccccc1)c1c(ccc3ccccc13)O2 (stereo not given) 1.24 µM, N=c1c2c(ccn1-c1ccccc1)Oc1ccc3ccccc3c1C2c1ccccc1 (stereo not given) 0.22 µM, COc1ccc(C2c3ccc(OCc4ccccc4)cc3Oc3ncn(CCN4CCOCC4)c(=N)c32)cc1OC (stereo not given) 11 µM, CCOc1ccc(C2c3c(ncn(-c4ccccc4)c3=N)Oc3ccc4ccccc4c32)cc1OCC (stereo not given) 2.46 µM, COc1cccc(C2c3c(ncn(-c4cccc(OC)c4)c3=N)Oc3ccc4ccccc4c32)c1 (stereo not given) 0.391 µM, COc1cccc(C2c3c(ncn(-c4cccc(C#N)c4)c3=N)Oc3ccc4ccccc4c32)c1 (stereo not given) 2.76 µM, N=c1c2c(ccn1Cc1ccccc1)Oc1ccc3ccccc3c1C2c1ccccc1 (stereo not given) 3.91 µM, CCC(C)(CCN1CCOCC1)N(Cc1cc2ccccc2n(C)c1=O)C(=O)C1CCCCC1 (stereo not given) 0.00135 µM, COc1cccc(C2c3c(ncn(-c4ccc(C#N)cc4)c3=N)Oc3ccc4ccccc4c32)c1 (stereo not given) 1.39 µM, COc1cccc(C2c3c(ncn(-c4ccc(C)cc4)c3=N)Oc3ccc4ccccc4c32)c1 (stereo not given) 2.46 µM, N=c1c2c(ncn1-c1ccccc1)Oc1ccc3ccccc3c1C2c1ccc2c(c1)OCO2 (stereo not given) 0.619 µM, COc1cccc(C2c3c(ncn(-c4ccccc4SC)c3=N)Oc3ccc4ccccc4c32)c1 (stereo not given) 0.0246 µM, COc1cccc(C2c3c(ncn(-c4ccc5c(c4)OCO5)c3=N)Oc3ccc4ccccc4c32)c1 (stereo not given) 0.0438 µM, Nc1ncnc2c1C(c1ccccc1)c1c(ccc3ccccc13)O2 (stereo not given) 0.139 µM, CCOC(=O)CC(=O)Nc1ncnc2c1C(c1ccccc1)c1c(ccc3ccccc13)O2 (stereo not given) 0.552 µM, COc1ccc(C2c3ccccc3Oc3ncn(CCN4CCOCC4)c(=N)c32)cc1OC (stereo not given) 0.619 µM

Potency, inactive:
COc1ccc(C2C3=C(N=CN(CCN4CCOCC4)C3N)Oc3ccccc32)cc1OC (stereo not given), COc1cccc(C2C(C#N)=C(NC(=O)CCc3ccccc3)Oc3ccc4ccccc4c32)c1 (stereo not given), COc1cccc(C2c3c(ncn(-c4ccc(-c5ccccc5)cc4)c3=N)Oc3ccc4ccccc4c32)c1 (stereo not given), COc1cccc(C2C(C#N)=C(NC(=O)NCc3ccccc3)Oc3ccc4ccccc4c32)c1 (stereo not given)
